High-throughput results: PubChem, National Center for Advancing Translational Sciences (NCATS)
TDP1 inh – qHTS Assay for Inhibitors of Tyrosyl-DNA Phosphodiesterase (TDP1). Tyrosyl-DNA phosphodiesterase 1 (Homo sapiens), Q9NUW8. recombinant TDP1, AlphaScreen DNA substrate cleavage. 350,000 compounds, 0.28% hits. Potency, µM (doses to about 130 µM), for inactives: at the highest dose activity change, negative = inhibition, most hits filed as inhibitors; also: potency is read from the fitted curve at half-maximal effect; % is scaled to controls: 0 for no effect and ±100 for the full control effect; nearly all actives have a fitted effect of over 40% in size
Target sequence (Q9NUW8 whole entry, looked up): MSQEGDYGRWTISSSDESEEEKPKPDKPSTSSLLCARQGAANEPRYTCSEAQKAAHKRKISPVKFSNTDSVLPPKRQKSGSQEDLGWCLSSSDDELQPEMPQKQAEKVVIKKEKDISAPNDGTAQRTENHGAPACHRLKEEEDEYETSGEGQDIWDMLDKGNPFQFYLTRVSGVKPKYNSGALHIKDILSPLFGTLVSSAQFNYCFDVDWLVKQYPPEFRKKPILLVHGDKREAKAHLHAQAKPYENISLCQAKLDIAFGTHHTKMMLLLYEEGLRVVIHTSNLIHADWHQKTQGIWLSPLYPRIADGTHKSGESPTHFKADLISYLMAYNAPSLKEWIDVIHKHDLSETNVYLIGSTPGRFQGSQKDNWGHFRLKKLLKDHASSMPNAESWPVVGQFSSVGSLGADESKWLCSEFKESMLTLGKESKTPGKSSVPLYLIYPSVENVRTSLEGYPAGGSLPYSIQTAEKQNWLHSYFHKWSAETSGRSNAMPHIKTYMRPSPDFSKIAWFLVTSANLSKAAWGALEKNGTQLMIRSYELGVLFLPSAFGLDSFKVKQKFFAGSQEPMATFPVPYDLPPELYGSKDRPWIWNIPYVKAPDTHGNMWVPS
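Steps: enzyme plus compound, 15 min RT; add biotin/phosphotyrosine-FITC oligonucleotide (15 nM final), react 5 min; add donor/acceptor beads (10 ug/ml final), 10 min; read AlphaScreen. Tdp1 at 1 nM final.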
TDP1 cell CPT – qHTS for Inhibitors of human tyrosyl-DNA phosphodiesterase 1 (TDP1): qHTS in cells in presence of CPT; chicken DT40 Tdp1-/-;hTDP1 cells + 20 nM CPT, ATP luminescence, 48 h; Potency, µM (top dose mostly 46.2 µM), for inactives: at the highest dose activity change, negative = growth inhibition, hits mostly inhibitors; 420,000 compounds, 12% hits; also: potency is read from the fitted curve at half-maximal effect; % is scaled to controls: 0 for no effect and ±100 for the full control effect; nearly all actives have a fitted effect of over 55% in size
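Chicken DT40 Tdp1-/- cells stably complemented with human TDP1 were seeded at 400 cells/well in medium containing 20 nM camptothecin, exposed to pin-transferred compounds, and grown at 37 °C for at least 48 hr. Viability was read as ATP luminescence.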
TDP1 cell noCPT – qHTS for Inhibitors of human tyrosyl-DNA phosphodiesterase 1 (TDP1): qHTS in cells in absence of CPT; DT40 Tdp1-/- hTDP1 cells, no CPT, ATP luminescence, 48 h; 420,000 compounds, 15% hits; Potency, µM (series often up to 46.2 µM), for the others: top-dose activity change, negative = growth inhibition, most hits filed as inhibitors; also: potency is read from the fitted curve at half-maximal effect; % is scaled to controls: 0 for no effect and ±100 for the full control effect; nearly all actives have a fitted effect of over 55% in size
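DT40 Tdp1-/-;hTDP1 cells, no CPT (DMSO vehicle only), 400 cells/well; compounds pin-transferred; ≥48 hr, 37 °C; CellTiter-Glo 30 min RT dark, luminescence read.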
IL-1B inflam inh – qHTS for Inhibitors of Inflammasome Signaling: IL-1-beta AlphaLISA Primary Screen | 360,000 compounds, 4.7% hits | THP-1 LPS/ATP IL-1B secretion, AlphaLISA, 16 h; active compounds read low | AID 743279, 2014 | activity change, % at 57.5 µM; in the data active = activity change below about -50%; inconclusive = mostly about -30% to -49%; also: % is scaled to controls: 0 for no effect and ±100 for the full control effect
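THP-1 cells pretreated 1 hr with compounds (up to 57.5 uM final), then stimulated with LPS (250 ng/mL final) plus ATP (1.25 mM final); secreted IL-1B measured by AlphaLISA after 16 hr, decreased signal indicating inhibition.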
HepG2 tox – qHTS for Inhibitors of TGF-b: Cytotox Counterscreen; HepG2 CAGA-GFP viability, ATP luminescence, 18 h; Potency, µM (titrated, usually from 46.1 µM), without a hit: at the highest dose activity change, negative = cytotoxicity, actives largely listed as cytotoxic; 410,000 compounds, 0.76% hits; AID 588856, 2011; also: potency is read from the fitted curve at half-maximal effect
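CellTiter-Glo luminescence gave cytotoxicity after 18 hours at 37 degrees C. The cells were HepG2 CAGA-GFP in 1% FBS DMEM, stimulated with 500 pg/mL TGF-beta after compound addition. %Activity was normalised to no-cell wells (complete cell-killing) and DMSO (no toxicity), and curves were fitted and classified.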
TGFb SMAD3 inh – qHTS for Inhibitors of TGF-b; HepG2 CAGA-GFP TGF-b/SMAD3 reporter, GFP fluorescence, 18 h; TGF-beta stimulated, 500 pg/mL final; Potency, µM (highest dose often 46.1 µM), for inactives: at the highest dose activity, negative = inhibition, most hits filed as inhibitors; 410,000 compounds, 1.2% hits; also: potency is read from the fitted curve at half-maximal effect; % is scaled to controls: 0 for no effect and ±100 for the full control effect; nearly all actives have a fitted effect of over 65% in size
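GFP signal (ex488/em500-530) from TGF-beta-stimulated HEPG2 CAGA-GFP cells, 500 pg/mL final, 18 h at 37 degrees C in DMEM plus 1% FBS, normalized to unstimulated and DMSO-stimulated controls.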
Starred values were filed as active, the others as inactive; u = inconclusive; x = no result shown; [ ] = dose if it differs, or a comment. Most compounds without a hit are left out; they make up all but 19% or so of the library. Unless noted, calls follow the shape of the dose curve; as a rule, active = well fitted curve in the direction sought with a large enough effect; inconclusive = small, poorly fitted or top-dose-only effect, or another doubt; inactive = no such curve, though single readings can be large; an effect the other way counts as inactive or inconclusive.

SMILES	TDP1 inh	TDP1 cell CPT	TDP1 cell noCPT	IL-1B inflam inh	HepG2 tox	TGFb SMAD3 inh
CCCOc1ccc(/C=C2\SC(N)=NC2=O)cc1OC	x	-13.1%	u	3.7	-0.9%	2.1%
Cc1ccc(CN2C(=O)c3ccccc3C2c2nnnn2-c2ccc3c(c2)OCCO3)cc1 (stereo not drawn)	x	u	16.4µM*	9.4	x	x
CCCOc1ccc(Cc2c(Cl)nc(SC)nc2N(C)C)cc1	1.4%	u	14.6µM*	-25.9	-12.2%	u
O=C(CN1C(=O)C2CC=CCC2C1=O)Nc1nc(-c2ccc(F)c(F)c2)cs1 (stereo not drawn)	0.7%	u	20.6µM*	-5.7	-0.1%	0.0%
COc1ccc(C(CC(=O)NCc2ccccc2)N2Cc3ccccc3C2=O)cc1 (stereo not drawn)	5.6%	u	23.1µM*	x	-15.3%	-8.0%
COc1cccc(CS(=O)(=O)c2nnnn2-c2ccccc2)c1	1.9%	x	x	x	x	x
CCOc1ccc(-c2cccc(NS(=O)(=O)c3ccc([N+](=O)[O-])cc3)c2)nn1	8.0%	u	-6.0%	9.3	2.2%	-28.5%
CC(C)N=C1NN=C(c2cccs2)CS1	2.5%	13.8%	-21.3%	26.9	-29.1%	1.0%
CC1Oc2ccccc2C=C1/C=N/NC(=O)c1ccccc1 (stereo not drawn)	0.0%	9.2µM*	25.9µM*	-1.0	1.2%	22.3%
CCOC(=O)c1ccc(NC(=O)c2cccc3c(=O)c4c([nH]c23)CCCC4)cc1	5.7%	u	-29.3%	x	2.1%	3.8%
CCc1nc2ccc(C(=O)Nc3cccc(NS(C)(=O)=O)c3)cn2c1N(C)CCCc1ccccc1	x	u	u	-17.5	-7.3%	u
CCC(C)NC(=O)CSc1nc2c(sc3ccccc32)c(=O)n1Cc1ccccc1Cl (stereo not drawn)	6.4%	u	3.26µM*	x	-0.8%	-0.4%
COc1cc2c(NC3CCN(C)CC3)nc(N3CCCN(C)CC3)nc2cc1OCCCCCC(N)=O	x	7.1%	u	x	x	x
O=C(CN1CCN(CC(=O)Nc2ccccc2F)CC1)Nc1ccc(Cl)c(C(F)(F)F)c1	2.2%	7.31µM*	6.51µM*	x	-65.5%	-10.2%
CC(C)c1ccc(-c2cc(C(=O)N3CCOCC3)c3cc(Br)ccc3n2)cc1	0.0%	u	u	-72.7*	1.2%	5.4%
CC1=C(C(=O)N2CCOCC2)CC(CC(=O)NCc2ccco2)C(=O)N1CCC1=CCCCC1 (stereo not drawn)	x	-10.5%	u	-15.0	2.2%	3.1%
O=C(Nc1ccc(Cl)c(Cl)c1)C1CCN(C(=O)c2ccco2)CC1	4.2%	16.4µM*	14.6µM*	-18.9	-23.8%	u
COc1ccc(CN2CCN(Cc3ccc(C(F)(F)F)cc3)CC2)cc1	x	u	23.1µM*	u	-37.3%	u
O=Nc1c(O)n(Cc2cccc(Cl)c2)c2ccccc12	0.0%	0.6%	-28.0%	-67.6*	-54.7%	-28.7%
CC12CC(NC(=O)N1c1cccc(C(=O)Nc3ncn[nH]3)c1)c1ccccc1O2 (stereo not drawn)	3.1%	1.4%	-3.2%	-68.0*	3.4%	-18.8%
COC(=O)[C@@H]1CCCN1C(=O)c1cnn(-c2ncc3c(n2)-c2ccccc2CCC3)c1C1CC1	x	u	16.4µM*	x	x	x
Cc1nc2ccc(C(=O)Nc3ccc4c(c3)OCC(=O)N4)cn2c1N(C)C(=O)CCc1ccccc1	x	u	18.4µM*	-9.6	-4.4%	7.5%
CCN(CC)S(=O)(=O)c1ccc(/C=C/C(=O)OCC(=O)Nc2cccnc2Cl)cc1	-0.3%	-1.4%	-3.2%	-10.9	10.5%	-18.2%
O=C(CSc1nc2ccccc2nc1Cc1ccccc1)N1CCc2ccccc21	5.4%	-16.6%	-12.7%	x	8.3%	20.1%
O=C(NCc1ccco1)c1ccc([N+](=O)[O-])o1	x	u	u	-61.4*	-0.3%	7.0%
SMILES	TDP1 inh	TDP1 cell CPT	TDP1 cell noCPT	IL-1B inflam inh	HepG2 tox	TGFb SMAD3 inh
Cc1cnc(NC(=O)c2cc(-c3ccccc3)nn2-c2ccccc2)s1	x	-2.5%	-21.4%	-1.8	1.0%	0.6%
CCN(C(=O)C1CCN(S(=O)(=O)c2c(C)noc2/C=C/c2ccc(C)cc2)CC1)c1cccc(C)c1	0.6%	1.0%	u	x	-28.3%	-20.6%
CC(=O)Oc1[nH]c(=O)c2cccc3c2c1CCC3	x	u	29.1µM*	-11.2	-1.9%	11.6%
COc1cccc2oc3ccc(C#CC4(N)CCCCC4)cc3c(=O)c12	x	7.31µM*	3.66µM*	-97.1*	-76.4%	u
Cc1noc(C)c1-c1ccc2ncnc(NCc3cccc(Cl)c3)c2c1	9.1%	x	x	x	x	x
COC(=O)c1ccccc1NC(=O)COc1ccccc1C(=O)Nc1ccccc1	x	u	u	x	-26.6%	u
O=C(CSc1ccccc1C(=O)O)c1ccc([N+](=O)[O-])cc1	0.0%	u	u	-2.3	14.2%	13.2%
COC(=O)c1ccc(N2C(c3ccsc3)=Cc3cc4c(cc3C2CC(=O)c2ccco2)OCO4)cc1 (stereo not drawn)	x	20.6µM*	14.6µM*	9.0	x	x
COC(=O)C1=CN(c2ccc(OC)cc2)C=C(C(=O)OC)C1c1cccc(F)c1	x	7.6%	-9.7%	8.3	-6.0%	-1.1%
CC(Sc1ccccn1)C(=O)Nc1ccc2c(c1)OCCO2 (stereo not drawn)	1.8%	1.0%	-5.6%	-8.0	-1.6%	-9.3%
CCCc1cc2c(c(=O)o1)C(O)C1OC1C2=O (stereo not drawn)	-14.3%[21 µM]	x	x	x	x	x
COc1cccc(C2CC(c3c(-c4ccccc4)c4cc(Cl)ccc4[nH]c3=O)=NN2S(C)(=O)=O)c1OC (stereo not drawn)	0.0%	20.6µM*	16.4µM*	u	-4.8%	u
Cc1ccccc1NC(=O)C(=O)NCC(c1ccc2c(c1)OCO2)N1CCN(c2ccccc2)CC1 (stereo not drawn)	5.5%	u	u	x	-2.6%	-2.5%
CCOC(=O)C1CCN(C(=O)c2ccccc2NC(=O)c2ccc(Cl)cc2)CC1	3.2%	u	23.1µM*	32.9	-43.5%	0.6%
CCCCNc1nc2c(S(=O)(=O)c3ccc(C)cc3)nnn2c2ccsc12	0.0%	-4.6%	-1.3%	x	5.0%	28.2%
